# According to ChEMBL document CHEMBL3988442, “University of Dundee, Small-Polar-MMV Screening Library” (2021):
# Among all 48,000 compounds or so, about 13,000 (27%) showed an effect of 50% or more. The list shows a part of the results.
# Test system: Wolbachia pipientis
# Assay: Anti-Wolbachia Cell-Based Screen
# Type: functional
# Parameters: scale not given: in the data most compounds retested in dose-response had high values
# Details: 5 µM
row,Structure (SMILES),Percent Effect [%]
1,CN(C(=O)c1cccn1C)C1CCC(NC(=O)OC(C)(C)C)CC1 (stereo not given),-22.93
2,Cl.Cn1cc(CNC2CCC(O)CC2)c(-c2cc3ccccc3o2)n1 (stereo not given),4.474
3,Cc1cc(C)n(C2CCCN(C(=O)c3ccn(C)c(=O)c3)C2)n1 (stereo not given),-8.273
4,CNc1nc(CNC(=O)Nc2ccc(OC)cc2C)cs1,10.14
5,CNC(=O)C1CCN(Cc2cc3c(cc2O)CCC3)CC1,6.264
6,Cc1nc(C2CCCN2C(=O)c2cc3c(s2)CCCC3)no1 (stereo not given),-3.152
7,OC(CN(Cc1ccccc1)Cc1ccncc1)c1cccs1 (stereo not given),13.62
8,COCCN(Cc1ccc(F)cc1Cl)C(=O)c1cc[n+]([O-])cc1,-5.927
9,O=S1(=O)CCC(n2nc(COc3ccccc3)nc2-c2cnccn2)C1 (stereo not given),-50.17
10,Cc1ccc(C(=O)N2CCCC(N)CC2)cc1N1CCNC1=O (stereo not given),-4.611
11,COC1CCCOC12CCN(C(=O)c1ccc3[nH]nnc3c1)CC2 (stereo not given),104.9
12,O=C(O)C(F)(F)F.O=C(c1ccc(F)cc1)N1C[C@H]2CCC[C@@]2(COCc2ccncc2)C1,3.034
13,c1cc(C2CCCN2CC2CCCCC2)n[nH]1 (stereo not given),159.6
14,O=C(CC1CCCO1)N1CCCN(c2cccnn2)CC1 (stereo not given),79.43
15,NC(=O)CCN(CC(=O)NCc1ccccn1)c1ccc(F)cc1,119
16,Cc1[nH]c(=O)[nH]c(=O)c1CC(=O)N1CCC(Oc2ccc(F)cc2)CC1,-20.3
17,Cn1cc(CN2CCC3(CC(=O)N(c4ccc5c(c4)OCO5)C3)C2)cn1.O=C(O)C(F)(F)F (stereo not given),-18.04
18,CCOCC1c2c(ncn2C)CCN1C(=O)c1cscn1 (stereo not given),99.42
19,CN(C)c1ncc(-c2cc(C(=O)NC(C)(C)CO)n(CC3CC3)c2)cn1,111.9
20,Cc1nc(CN2CCCC(NCc3sccc3C)C2)no1 (stereo not given),84.94
21,Cc1cnn(C2CN(Cc3nc(-c4ccsc4)no3)C2)c1,107.2
22,CSc1nccn1-c1ccc(C(=O)NCC2CC2)cc1,114.7
23,CC(C)c1nc(CSc2nnc(Cn3cncn3)o2)cs1,-8.133
24,CC(C)CCNC(=O)c1ccc(Cl)c(NS(C)(=O)=O)c1,2.284
25,CC(C)(C)OC(=O)N1CSC[C@@H]1C(=O)NCc1ccsc1,-2.991
26,CCNC(=O)Cc1c(C)nc2c(c1C)c(=O)[nH]n2C,-13.5
27,Cc1cc(NC(C)C(=O)NCc2ccccc2)nc(-c2ccncc2)n1 (stereo not given),6.15

row,Structure (SMILES),Percent Effect [%]
1,COc1cccc(CNC(=O)CN2CCCCC2Cn2cccn2)c1 (stereo not given),0.3805
2,CNC(=O)[C@H]1C[C@@H]2CN(Cc3ccccc3)C[C@H]1O2.O=C(O)C(F)(F)F,106.1
3,CC(=O)N1CCC(NC(=O)c2cc(S(N)(=O)=O)ccc2C)CC1,120.7
4,O=C(O)c1ccccc1-c1c(-c2ccccc2)ncn1C[C@H]1CCCN1,-12.22
5,Cc1ncc(CN(C)C(=O)c2ccc3c(c2O)OC(C)(C)C3)s1,-9.378
6,CCn1nc(C)c(C(C)NC(=O)c2cnc(N(C)C)nc2C)c1C (stereo not given),101.2
7,CN1CCC(N[C@@H]2CO[C@H](CNC(=O)Nc3ccccc3)[C@H]2O)CC1,-15.1
8,N#Cc1c(Cl)nsc1N1CCN(CC2CC2)CC1,5.491
9,Cc1noc(CNC(=O)NCCc2ccc(Cl)cc2)n1,-5.738
10,CCCC(=O)N1CCC(O)(Cn2c(CC)nc3ccccc3c2=O)CC1.Cl,-3.591
11,CCCC(=O)N(CCCN1CCOCC1)c1nc2c(F)cccc2s1.Cl,33.03
12,COCc1cc(NCc2cccnc2Oc2ccc(C)nc2)ncn1,-2.689
13,Cc1cc(C(=O)NCC(O)CN2CCCC2=O)ccc1F (stereo not given),-5.14
14,COCCCC(=O)NCc1cccc(NC(N)=O)c1,-9.096
15,CCCC(NC(=O)c1ccc(OC)cc1F)c1nnn[nH]1 (stereo not given),-0.1945
16,CNc1nc(C)c(C(=O)N2CCC(C(O)Cc3ccccc3)CC2)s1 (stereo not given),102.6
17,COCCC(=O)N1CC[C@@H](N2CCN(C)CC2)[C@@H]1Cc1ccccc1,-8.117
18,CCCSCC(=O)N1CCN(c2ccc(C)cc2)CC1C (stereo not given),-1.95
19,Cc1nc(N2CCOCC2)nc2c1CCN(C(=O)N1CCCC1)CC2,118.6
20,O=C(c1cccc2ncccc12)N1CCCN(c2cccnn2)CC1,-3.765
21,CN(C)CCN(Cc1ccccc1)C(=O)CN1CCCNC1=O,-13.77
22,CCc1nc(C2CCCN2Cc2nc(C3CC3)no2)no1 (stereo not given),-2.971
23,O=C1OCCC1N1CCN(c2ccccn2)CC1 (stereo not given),0.5958
24,Cc1oc(C(C)C)cc1C(=O)N1CCN(c2cnn(C)c(=O)c2)CC1,-13.93
25,Cc1nonc1C1CCCN1C(=O)c1cc2n(n1)CCCNC2 (stereo not given),-3.031
26,Cc1noc(Cl)c1CCC(=O)N1CCc2sccc2C1,4.589
27,O=C(NCCc1nncn1C1CC1)C1(Cc2ccccc2)CCC1,0.4274

row,Structure (SMILES),Percent Effect [%]
1,O=c1ccc2c(n1CC1CC1)CCC(NS(=O)(=O)C1CC1)C2 (stereo not given),-36.22
2,COCC(=O)N1CCN(C(C)C(=O)NC(C)C)CC1 (stereo not given),2.538
3,CN(C)c1cccc(C(=O)Nc2cnn(Cc3ccccn3)c2)c1,-6.173
4,CC(C)COC(=O)N1CC(=O)N(Cc2ccc(Cl)cc2)CC(O)C1 (stereo not given),87.43
5,CN(C)CCCn1ccc(-c2cccc(-c3cncnc3)c2)n1,-27.48
6,Cc1cc(C(=O)N2CCc3nnc(N)cc3C2)c(C)n1C1CC1,6.232
7,COc1cc(C)ccc1OCC(=O)NS(=O)(=O)c1ccc(Br)s1,133.3
8,COc1cccc2c1N(CC(=O)Nc1ccc(Cl)cn1)CCC2,8.099
9,CC(=O)N[C@@H]1CN(S(=O)(=O)Cc2ccccc2)C[C@H]1C(C)C,4.897
10,O=C(Nc1ccccc1)N1C(CN2CCOCC2)[C@]2(O)CC[C@H]1CC2 (stereo not given in full),91.52
11,C=C(C)COc1ccccc1CN1CCC(C(=O)NCC)C1 (stereo not given),91.68
12,c1ccc(Cn2cc(CNCC3CCCN3c3cccnn3)cn2)cc1 (stereo not given),20.91
13,Cc1nc(CCN2CCC(Oc3ccccc3F)CC2)cs1,-0.6309
14,O=C(c1cccs1)N1CCC(n2nc(-c3ccco3)ccc2=O)CC1,-4.214
15,COCCN1C[C@H]2CC[C@@]3(N=C(C)N(CC4CC4)C3=O)[C@H]2C1.O=C(O)C(F)(F)F,-0.9614
16,Cc1nc(CCNC(=O)C2CC(=O)N(C(C)(C)C)C2)sc1Cl (stereo not given),-46.08
17,Cc1nccnc1N1Cc2cnn(Cc3ccc(F)cc3)c2C1,9.58
18,O=C(O)C(F)(F)F.c1cnc(N2CCO[C@H]3[C@H](OCC4CC4)CC[C@@H]32)nc1,118.2
19,CN(C)C(=O)CO[C@@H]1CN(Cc2ccccc2)[C@@H]2CCCO[C@@H]21,-2.745
20,Cc1noc(C)c1-c1nc(C2CCCN(C(=O)CCN)C2)ccc1CO (stereo not given),106.6
21,CCOc1ccc(CN2CC[C@@](C)(O)[C@@H](Cc3ccccc3)C2)cn1,4.384
22,O=C(O)C(F)(F)F.O=C(O)C(F)(F)F.O=C(O)c1cc2c(nc1-c1ccoc1)CCN(Cc1ccco1)CC2,4.884
23,CC(C)c1nccn1CCCNC(=O)c1ccc(-c2cnn(C)c2)nc1,3.735
24,CN1C[C@@H](F)[C@@H](OCc2nc3ccccc3[nH]2)C1,-2.12
25,CC(Cn1cccn1)NCC(=O)NC1(C#N)CCCCC1 (stereo not given),4.138
26,Cc1cc(C)n(CCC(=O)N2CCCC(n3cncn3)C2)n1 (stereo not given),-3.067
27,COCCNc1nc2c(c(NCc3cnc(C)cn3)n1)CCNCC2,-9.122

row,Structure (SMILES),Percent Effect [%]
1,CNC(=O)NC(=O)C(C)N1CCN(C2CCCC2)CC1 (stereo not given),-18
2,COCc1nc2nc(O)c3c(n2n1)NC(=O)CC3c1ccccc1Cl (stereo not given),-6.394
3,Cl.O=C(NCC1CCC2(CCNCC2)CO1)c1ccno1 (stereo not given),-17.95
4,COCc1noc(-c2ccc(N(C)Cc3cc(C)no3)nc2)n1,-6.826
5,Cl.O=C([C@H]1CCCO1)N1CCC2(CC1)CNCc1ccccc12,-10.28
6,O=C(CCc1ccccn1)NCC(O)c1ccc(Cl)cc1Cl (stereo not given),-3.695
7,Cn1nc(COc2cccnc2)c2c1CCN(c1ncccn1)C2,87.22
8,COc1ccccc1[C@@H]1CN(Cc2c(C)noc2C)C[C@H]1C(=O)O,-13.6
9,COc1ccc(OCCc2sc(C3(O)CCCNCC3)nc2C)cc1.Cl (stereo not given),2.251
10,Cc1csc(C2CCCCN2C(=O)CCCn2cncn2)n1 (stereo not given),-9.865
11,Cc1nccnc1N1CCC2(CCCN(C3CCOCC3)C2=O)C1 (stereo not given),28.32
12,Cc1nn(C)cc1-c1cc(C(=O)NCC(C)(C)c2cccc(F)c2)n[nH]1,113.6
13,NC(=O)CN(C(=O)c1c[nH]c2ncccc12)C1CCCC1,-3.753
14,Cc1cc(NCCc2nnc(N)s2)nc(-c2cccnc2)n1,111.6
15,CCc1nnsc1C(=O)NC1CCN(c2ccccn2)CC1,-15.93
16,Cc1oc(CN(C)C(=O)c2ccc(Br)cc2)cc1C(=O)O,5.692
17,Cc1cc(F)ccc1-n1cc(O)c(C(=O)NCC[S+](C)[O-])n1 (stereo not given),102.5
18,CCc1cc(N2CCCNCC2)n2nc(C)c(C)c2n1,3.882
19,CCN(C)C1COC2(CCN(C(=O)c3ccc(Cl)cc3)CC2)C1.O=C(O)C(F)(F)F (stereo not given),-12.32
20,COCCCOc1ccc(C(=O)N(Cc2cnn(C)c2)C(C)C)cn1,5.983
21,Cc1cc(C)c2nc(CN3CC[C@@H](O)C3)cc(O)c2c1,-21.84
22,CN(Cc1ccncc1)c1cncc(Br)c1,97.92
23,CC(C)OCCCNC(=O)CS(=O)(=O)Cc1ccc(Cl)c(Cl)c1,-2.776
24,CCc1ccc(C(=O)N2CC[C@H](Oc3cccnc3C)[C@@H](O)CC2)cc1,61.09
